Efflux pump mplx: inhibitors of Candida antifungal efflux pumps expressed in yeast. AID 485275. hit rate 0.44% among 330,000. inhibition, % at 10 µM. S. cerevisiae Candida pump triplex, Nile Red efflux;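 active means plate passing quality check with inhibition over a set limit, or well fluorescence over plate mean plus 4 SD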;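 further: Nile Red retained in pooled yeast measured as flow cytometry median fluorescence; 0% = buffer negative control and 100% = Enniatin B positive control; higher means more Nile Red kept so more efflux inhibition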
GC-A act: GC-A (human) enzyme activation; HEK293 GC-A cells, cGMP TR-FRET, EC30 ANP; 0% at EC30 ANP, 100% saturating ANP; activation, % at 10 µM; hit rate 0.14% among 370,000; AID 1671463; in the data active means activation above about 40%
Target sequence (P16066 whole entry, looked up): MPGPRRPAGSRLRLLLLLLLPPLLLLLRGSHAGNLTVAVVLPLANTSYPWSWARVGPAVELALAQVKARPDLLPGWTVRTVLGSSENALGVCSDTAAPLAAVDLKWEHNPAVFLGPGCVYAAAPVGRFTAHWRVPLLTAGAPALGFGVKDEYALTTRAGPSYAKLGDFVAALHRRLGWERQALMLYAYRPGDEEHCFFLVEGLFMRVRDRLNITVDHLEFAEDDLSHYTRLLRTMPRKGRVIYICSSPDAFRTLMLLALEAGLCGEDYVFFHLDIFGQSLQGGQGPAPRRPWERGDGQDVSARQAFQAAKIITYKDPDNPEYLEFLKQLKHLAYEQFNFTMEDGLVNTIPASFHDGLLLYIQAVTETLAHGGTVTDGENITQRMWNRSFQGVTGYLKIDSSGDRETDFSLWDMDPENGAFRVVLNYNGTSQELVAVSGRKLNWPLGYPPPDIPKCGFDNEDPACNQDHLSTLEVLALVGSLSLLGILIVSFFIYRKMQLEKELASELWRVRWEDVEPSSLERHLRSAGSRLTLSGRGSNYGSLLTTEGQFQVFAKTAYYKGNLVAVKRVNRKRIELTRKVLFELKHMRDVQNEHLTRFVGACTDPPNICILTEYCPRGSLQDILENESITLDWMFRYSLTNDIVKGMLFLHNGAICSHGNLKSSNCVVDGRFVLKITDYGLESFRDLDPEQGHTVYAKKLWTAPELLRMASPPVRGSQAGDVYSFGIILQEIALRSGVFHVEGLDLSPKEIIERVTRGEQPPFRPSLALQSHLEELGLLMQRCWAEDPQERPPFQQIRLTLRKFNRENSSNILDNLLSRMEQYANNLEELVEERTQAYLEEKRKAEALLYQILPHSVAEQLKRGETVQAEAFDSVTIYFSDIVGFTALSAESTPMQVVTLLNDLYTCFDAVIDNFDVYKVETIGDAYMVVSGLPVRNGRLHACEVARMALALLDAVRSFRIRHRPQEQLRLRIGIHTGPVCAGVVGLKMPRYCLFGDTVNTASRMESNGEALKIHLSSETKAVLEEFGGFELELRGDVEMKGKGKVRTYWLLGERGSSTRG
GC-B act: GC-B (human) receptor activation | AID 1920062 | P20594 | HEK293-GC-B cells, CNP EC30, cGMP TR-FRET; 0% at EC30 CNP, 100% saturating CNP | hit rate 0.11% among 370,000 | activation, % at 10 µM;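 active means activation at 10 µM reaching about 35% in either raw or pattern-adjusted values, limit read from the data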
HSV augment: HSV replication enhancement; HSV replication augmentation in cells, fold increase; maximum fold increase; hit rate 0.005% among 220,000; in the data active means maximum fold increase above about 1.5; inconclusive means no clear call, values can overlap the other calls; tested in PC3 cells
TAG inh: inhibitors of triacylglycerol accumulation; H9c2 cells, Nile Red lipid (TAG) fluorescence; cells loaded with 200 µM oleic acid; inhibition, % at 12.5 µM; hit rate 0.66% among 230,000; AID 651582;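 active means pattern-corrected inhibition of lipid staining of at least 50% with the nuclear-stain viability signal not falling by more than 50%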;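 further: 0% = DMSO wells and 100% = triacsin C control wells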
A1 inh: inhibitors of the anti-apoptotic protein A1, read as caspase activation; hit rate 0.066% among 330,000; MEF A1-2A-BIM cells, Caspase-Glo 3/7 luminescence, 3 h; percent of clofoctol response, vehicle zero; caspase activation, % (no concentration beside the values); AID 2462;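 active means over half of replicate activation scores above 10%, or exactly half above 10 with the replicate mean above 10; inconclusive means replicate mean below 10 yet half the replicates above 10; inactive means over half of replicates below 10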
Starred values were filed as active, the others as inactive; i = inactive; ? = inconclusive; · = no result given. Rows were chosen to be rich in hits. Some 1% of all compounds tested hit in one or more screens of this group.

SMILES	Efflux pump mplx	GC-A act	GC-B act	HSV augment	TAG inh	A1 inh
COC(=O)[C@]12C[C@H](CC(=O)N3CCN(C(=O)c4ccco4)CC3)C(=O)N(Cc3cccc4ccccc34)C1=C[C@H](C(C)C)O[C@@H]2C1CC1	·	-8	6	·	·	·
CCC(COC)Oc1cc(NCc2ccccc2)c2ncn(C(C)C)c2c1 (centres undefined)	0	28	57*	·	-22	0
CC1CC(C)CN(C(=O)c2ccc3c(c2NCCO)C(=O)c2ccccc2C3=O)C1 (centres undefined)	0	-5	-6	i	127*	0
O=C(c1ccc(COc2ccc(F)cc2)o1)n1cccn1	0	45*	-7	i	-1	-3
Cc1ccc(/C=c2\sc3nc(-c4ccco4)nn3c2=O)o1	0	·	·	i	-1	1
COc1cccc(Oc2cn[nH]c2-c2ccc(O)cc2O)c1	0	55*	15	i	·	-1
CCN(CC)c1ccc(C=Nn2c(-c3ccc(F)cc3)n[nH]c2=S)c(O)c1	·	-5	-3	·	·	·
O=C(C#Cc1ccccc1)c1ccccc1	·	6	-7	·	64*	·
CCOC(=O)COc1ccc(/C=C2\NC(=S)N(CC)C2=O)cc1	1	44*	51*	i	·	1
Cc1nn(-c2ccc(Cl)cc2)c(Cl)c1/C=C(\C#N)C(N)=O	-1	49*	5	i	·	1
COC(=O)[C@]12CCCCC=C1N(Cc1ccc(OC)cc1)C(=O)[C@@H]2CC(=O)NCCc1ccccc1OC	·	-4	3	·	·	·
CCC12CN(C(=O)c3ccc(OC)cc3)CC(CC)(CN(C(=O)c3ccc(OC)cc3)C1)C2=O	0	-4	75*	i	-5	1
CCC[C@@H](CNC)NC[C@H](Cc1ccccc1)NCCCCc1ccccc1	0	-9	-21	·	131*	0
O=C(C1CCN(c2ncnc3c2sc2cccc(F)c23)CC1)N1CCCCC1	·	1	-1	·	·	·
C=C(C(=O)c1ccccc1)C(C)C(=C)C(=O)c1ccccc1	0	-1	1	i	55*	2
CCCCCC[N+](C)(C)CC/C=C1/c2ccccc2Sc2ccc(Cl)cc21	0	-15	-13	i	56*	1
CCCCCCCCCCCCCCCC[N+](C)(C)CC	1.8*	-21	5	·	9	0
Oc1ccc(-c2[nH]ncc2-c2ccc(Cl)cc2)c(O)c1	0	49*	-3	i	11	3
CCOC(=O)C(=O)Nc1nnc(COc2ccccc2)s1	0	3	7	i	6	0
O=C(Nc1ccc(F)cc1)OCCN1C(=O)CCC12CCC(c1ccccc1)CC2 (centres undefined)	·	-13	-15	·	·	·
CC1(C)OC(=O)C(=Cc2ccc(-c3ccc(S(N)(=O)=O)cc3)o2)C(=O)O1	0	40*	16	i	-10	6.1*
COC(=O)COc1cc(OCC(=O)OC)c2c(-c3ccccc3)cc(=O)oc2c1	0	-1	-2	·	·	0
CC(C)(C)C(=O)CSc1nnc(SCc2cccc3ccccc23)s1	·	-4	-4	·	·	·
Cn1c(SCC(=O)NCc2ccccc2)nnc1-c1ccc(NC(=O)CCc2ccccc2)cc1	0	0	2	i	15	-2
CC(NC(=O)CCC(=O)NC(C)c1ccccc1)c1ccccc1 (centres undefined)	0	1	2	·	·	0
SMILES	Efflux pump mplx	GC-A act	GC-B act	HSV augment	TAG inh	A1 inh
Cc1cccc(NC(=O)NN(C(=O)c2ccccc2Cl)C(C)(C)C)c1	·	-1	-3	·	·	·
C[C@H](CO)N1C[C@H](C)[C@@H](CN(C)C(=O)Nc2ccc(C(F)(F)F)cc2)Oc2ccc(NS(=O)(=O)c3ccccc3)cc2C1=O	0	3	82*	·	3	0
CC(CC(=O)c1ccc(F)cc1)N1CCN(c2ccccc2)CC1 (centres undefined)	·	63*	1	·	-6	·
CC1CCC2(CCC(=O)N2C[C@@H](O)c2ccccc2)CC1 (some centres undefined)	·	0	-4	·	·	·
Cc1ccccc1/C=N/Nc1nc2ccccc2[nH]1	0	-2	-7	i	11	0
O=C(CCC(=O)c1ccc(F)cc1)OC1CCOC1=O (centres undefined)	0	56*	2	i	-7	1
COC(=O)[C@@]12CCCCC=C1N(CCc1ccc(Cl)cc1)C(=O)[C@H]2CC(=O)NCCc1ccccc1OC	·	1	1	·	·	·
CCSc1nc2c(c(=O)[nH]1)C(c1cccnc1)C(C(=O)OC)=C(C)N2 (centres undefined)	0	-1	-6	i	8	-1
CCOC(=O)c1cc(CC)sc1NC(=O)c1ccc(N2CCOCC2)c([N+](=O)[O-])c1	1	13	3	i	·	0
CNC(C)C(=O)NC(C(=O)N1CCCC1C(=O)Nc1cccc2ncccc12)C(C)C (centres undefined)	·	1	1	·	·	·
CN1CCc2nc(NC(=O)COc3ccc4ccccc4c3)sc2C1	0	3	3	i	19	0
N#Cc1c(NCCN)nc(-c2ccco2)c2c1CCCC2	0	-14	-3	i	15	0
Nc1[nH]c2cc(C(F)(F)F)ccc2c1C(=O)NC1CCCCC1	·	1	0	·	·	·
COC(=O)[C@]12C[C@H](CC(=O)N3CCSCC3)C(=O)N(Cc3ccco3)C1=C[C@H](COCc1ccccc1)O[C@@H]2C	·	-3	6	·	·	·
CN1CCN(c2ccc(Cl)cc2NC(=O)c2cc(=O)[nH]c3ccccc23)CC1	0	-4	-8	·	19	1
Cc1cccc(CSc2cccc3cccnc23)c1	0	11	4	i	50*	-3
Cc1csc(NC(=O)CSc2nc(C)nc3c2c(=O)n(C)c(=O)n3C)n1	0	28	37*	i	-6	0
COc1cc(-c2cc(NC=O)c3ncc(-c4ccc(C(C)=O)cc4)n3c2)cc(OC)c1OC	·	33	35*	·	2	·
Nc1nc2c(ncn2[C@@H]2O[C@H](CNCC3=Cc4cc(O)ccc4OC3)[C@@H](O)[C@H]2O)c(=O)[nH]1	·	47*	39*	·	·	·
CCOC(=O)/C(C#N)=C\c1ccc(OCC(=O)Nc2ccc(C)cc2C)c(OC)c1	0	47*	2	i	11	1
O=C1CC(Sc2nnnn2-c2ccccc2)C(=O)N1c1cccc(Cl)c1 (centres undefined)	0	29	36*	i	17	-1
Oc1ccc(-c2nc3ncccn3c2Nc2ccc3c(c2)OCCO3)cc1	0	31	22	i	4	1
CNC[C@@H](Cc1ccccc1)NC[C@@H](CC1CCCCC1)NCCCc1ccccc1	·	-7	-17	·	127	1
CCOC(=O)CCCSc1nc(-c2ccc3c(c2)OCO3)cc(C(F)(F)F)c1C#N	0	51*	11	i	·	0
Cc1cc(C)nc(NN2C(=O)/C(=C/c3ccccc3)SC2=S)n1	0	-1	3	i	·	0

Source: PubChem
